Most compounds without a hit are left out; they make up all but 3.8% or so of the library.
ATXN2 expr inh: ATXN2 expression inhibition; HEK-293 ATXN2-luciferase reporter, luminescence, 24 h; Potency, µM (highest dose often 57 µM), usual class: inhibitors; 0.72% of 360,000 active; further: nearly all actives have a fitted effect of over 55% in size
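qHTS (up to 57 uM final) was run with 24 h compound exposure of reporter cells at 37 °C. Each well was multiplexed: SteadyGlo luminescence measured ATXN2-luciferase expression after a fluorogenic Gly-Phe-AFC viability readout (25 uM final).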
A549 viability: counter-screen for Nrf2 inhibitors: cytotoxicity in A549 cells | 0.16% of 390,000 active | A549 ARE-Fluc cells, CellTiter-Fluor viability, 18-24 h | Potency, µM (series often up to 46 µM), actives largely listed as inhibitors
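Cytotoxicity counterscreen: CellTiter-Fluor fluorescence was measured in A549 ARE_Fluc cells after 18-24 h of compound exposure in a concentration series. The subsequent BugLite luminescent read reports ARE-luciferase activity.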
Nrf2 block: blocks Nrf2 signaling; A549 ARE-Fluc reporter, luciferase luminescence, 18-24 h; Potency, µM (titrated, usually from 46 µM), actives largely listed as inhibitors; 2.1% of 360,000 active; AID 504444; further: nearly all actives have a fitted effect of over 60% in size
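A549 ARE_Fluc cells, 5000/well, 5% FBS OPTI-MEM; compounds in dose-response, 18-24 h at 37 °C/5% CO2; CellTiter-Fluor viability read (Ex 405/Em 525), then BugLite luciferase luminescence = Nrf2 activity.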
S2 tox: cell viability loss in ATXN counter-screen | Potency, µM (doses to about 56.7 µM), hits mostly cytotoxic | 0.49% of 400,000 active | AID 651635 | S2 cells (HEK-293 line with an ATXN2-luciferase reporter) viability, CellTiter-Fluor protease fluorescence, 24 h; further: nearly all actives have a fitted effect of over 40% in size
HepG2 tox-1: counter-screen for TGF-b inhibitors: cytotoxicity in HepG2 cells | HepG2 CAGA-GFP viability, ATP luminescence, 18 h | 0.76% of 410,000 active | AID 588856 | Potency, µM (titrated, usually from 46.1 µM), actives largely listed as cytotoxic
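CellTiter-Glo luminescence gave cytotoxicity after 18 hours at 37 degrees C. The cells were HepG2 CAGA-GFP in 1% FBS DMEM, stimulated with 500 pg/mL TGF-beta after compound addition. %Activity was normalised to no-cell wells (complete cell-killing) and DMSO (no toxicity), and curves were fitted and classified.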
TGFb SMAD3 inh: TGF-b pathway inhibition | HepG2 CAGA-GFP TGF-b/SMAD3 reporter, GFP fluorescence, 18 h; TGF-beta stimulated, 500 pg/mL final | Potency, µM (titrated, usually from 46.1 µM), most hits filed as inhibitors | 1.2% of 410,000 active | AID 588855; further: nearly all actives have a fitted effect of over 65% in size
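TGF-beta reporter screen: HEPG2 CAGA-GFP, 1% FBS, 500 pg/mL TGF-beta final, 18 h; per-cell GFP summed per well; curves fitted and categorized by class.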
TGFb CAGA inh: confirmation of TGF-b signaling inhibitors in HepG2 reporter cells; HepG2 CAGA-GFP TGF-b reporter, GFP fluorescence, 18 h; cells stimulated with TGF-beta, 500 pg/mL; Potency, µM (highest dose often 46.1 µM), actives largely listed as inhibitors; AID 720534; 63% of 1,600 active; shares compounds with TGFb SMAD3 inh; further: nearly all actives have a fitted effect of over 65% in size
HepG2 tox-2: HepG2 cytotoxicity, TGF-b inhibitor counterscreen; Potency, µM (highest dose often 46.1 µM), actives largely listed as inhibitors; shares compounds with TGFb SMAD3 inh; 27% of 1,600 active; HepG2 CAGA-GFP viability, ATP luminescence, 18 h; cells stimulated with TGF-beta, 500 pg/mL; further: nearly all actives have a fitted effect of over 70% in size
CCL64 TGFb inh: TGF-b inhibition, CCL64 orthogonal assay; shares compounds with TGFb SMAD3 inh; CCL64 CAGA-GFP reporter, TGF-b stimulated, GFP fluorescence, 18 h; Potency, µM (titrated, usually from 46.1 µM), hits mostly inhibitors; 41% of 1,600 active; further: nearly all actives have a fitted effect of over 65% in size
COP TGFb inh: TGF-b inhibition validated with COP promoter; Potency, µM (top dose mostly 46.1 µM), most hits filed as inhibitors; shares compounds with TGFb SMAD3 inh; 3% of 1,600 active; HepG2 COP-GFP TGF-b reporter, GFP fluorescence, 18 h; cells stimulated by added recombinant TGF-beta; further: nearly all actives have a fitted effect of over 70% in size
Of the large screens only hits and unclear results are named; the others gave an inactive call (follow-up assays come after a bar, where shown); ! = repeats disagree. The call rests on the fitted dose curve; in most records, active means well fitted curve in the direction sought with a large enough effect; inconclusive means small, poorly fitted or top-dose-only effect, or another doubt; inactive means no such curve, though single readings can be large; an effect the other way counts as inactive or inconclusive.

COc1ccc(C(CNC(=O)c2ccc(Cl)c(S(=O)(=O)N3CCCC3)c2)N2CCCC2)cc1 (centres undefined)	none
COc1ccc(CNC(=O)C[C@H]2C[C@H](C(=O)N(C(C)C)C(C)C)[C@@]3(C)c4[nH]c5ccc(Cl)cc5c4CCN3C2=O)cc1OC	ATXN2 expr inh inconclusive, Nrf2 block inconclusive, S2 tox inconclusive, TGFb SMAD3 inh 14µM | TGFb CAGA inh 8.2µM | HepG2 tox-2 inconclusive | CCL64 TGFb inh inconclusive | COP TGFb inh inactive
C[C@@H](C(=O)NCCc1ccccc1)N1C(=O)N2CCc3c([nH]c4ccccc34)[C@@]2(C)C1=O	Nrf2 block inconclusive, S2 tox inconclusive, TGFb SMAD3 inh 10µM | TGFb CAGA inh 16.4µM | HepG2 tox-2 inconclusive | CCL64 TGFb inh inconclusive | COP TGFb inh inactive
CC(=O)Nc1ccc(NC2=C/C(=N/S(=O)(=O)c3cccs3)c3ccccc3C2=O)cc1	ATXN2 expr inh 15.8µM, S2 tox 10µM, HepG2 tox-1 6.31µM, TGFb SMAD3 inh 5.01µM | TGFb CAGA inh 2.59µM | HepG2 tox-2 3.26µM | CCL64 TGFb inh 9.2µM | COP TGFb inh 5.17µM
C/C(=N\NC(=O)c1ccccc1OCc1ccc(F)cc1)c1ccccn1	A549 viability inconclusive, Nrf2 block inconclusive, S2 tox inconclusive, TGFb SMAD3 inh 11.2µM (no result: ATXN2 expr inh) | TGFb CAGA inh 14.6µM | HepG2 tox-2 inconclusive | CCL64 TGFb inh 8.2µM | COP TGFb inh inactive
O=C(NCCc1ccc(Cl)cc1)c1ccc2[nH]c(=O)c(=O)[nH]c2c1	none (no result: ATXN2 expr inh)
COc1ccc(C(CNC(=O)c2cc(S(=O)(=O)N3CCCC3)ccc2Cl)N2CCCC2)cc1 (centres undefined)	none (no result: ATXN2 expr inh)
COc1cccc(NC(=O)Nc2nc(SC(C)(C)C)ns2)c1	ATXN2 expr inh inconclusive, A549 viability inconclusive, Nrf2 block inconclusive, S2 tox inconclusive, TGFb SMAD3 inh 6.3µM | TGFb CAGA inh 10µM | HepG2 tox-2 inconclusive | CCL64 TGFb inh 8.2µM | COP TGFb inh inactive
COc1ccc(C(=O)Nc2ccccc2C(=O)NCc2cccnc2)cc1OC	A549 viability inconclusive, S2 tox inconclusive
O=C(O)c1cccc2c1/C(=N/Nc1ccc([N+](=O)[O-])cc1[N+](=O)[O-])c1ccccc1-2	none
N=C1/C(=C/c2cccn2-c2ccc([N+](=O)[O-])cc2)C(=O)N=C2SC=CN12	none
CCCCN(CC)C(=O)CSc1nc2n[nH]c(C)c2c(=N)n1-c1cccc(C)c1	Nrf2 block inconclusive, S2 tox inconclusive, TGFb SMAD3 inh 7.08µM (no result: ATXN2 expr inh) | TGFb CAGA inh inconclusive | HepG2 tox-2 inactive | CCL64 TGFb inh inconclusive | COP TGFb inh inactive
O=S(=O)(c1ccccc1)c1nc(NCc2ccccc2)sc1Cl	Nrf2 block inconclusive, TGFb SMAD3 inh inconclusive
O=C(O)c1cccc(N/N=C/c2sc(N3CCOCC3)nc2-c2ccccc2)c1	Nrf2 block inconclusive
CCOC(=O)c1c(-c2ccc(Br)cc2)csc1NC(=O)c1ccccc1F	none
Cc1cc(C(=O)COc2cccnc2[N+](=O)[O-])c(C)n1-c1ccccc1F	Nrf2 block inconclusive (no result: ATXN2 expr inh)
Cc1ccc(-c2nc(Nc3ccc(O)cc3)c3ccccc3n2)cc1	A549 viability inconclusive, TGFb SMAD3 inh inconclusive | TGFb CAGA inh inconclusive | HepG2 tox-2 inconclusive | CCL64 TGFb inh 14.6µM | COP TGFb inh inactive
Cc1ccc(-n2c(SCC(=O)Nc3ccc4c(c3)OCO4)nc3c([nH]c4ccccc43)c2=O)cc1	none (no result: ATXN2 expr inh, Nrf2 block, S2 tox)
CC(=O)Nc1ccc(S(=O)(=O)NCCC(=O)NNC(=O)c2ccccc2O)cc1	none
CN(N)c1nc(C(F)(F)F)nc2ccccc12	none
O=C(Nc1cc(Sc2ccccn2)cc([N+](=O)[O-])c1)c1ccc(Cl)cc1	A549 viability inconclusive, TGFb SMAD3 inh 14µM (no result: Nrf2 block) | TGFb CAGA inh 12µM | HepG2 tox-2 inactive | CCL64 TGFb inh 10µM | COP TGFb inh inactive
OC[C@H](S)CS	TGFb SMAD3 inh inconclusive (no result: ATXN2 expr inh, A549 viability, Nrf2 block, S2 tox)
CC1(C(=O)NCc2cccc3ccccc23)CCN1C(=O)C1(c2ccccc2)CCCC1 (centres undefined)	TGFb SMAD3 inh 12.6µM (no result: A549 viability, Nrf2 block) | TGFb CAGA inh 13µM | HepG2 tox-2 inconclusive | CCL64 TGFb inh inconclusive | COP TGFb inh inactive
O=C(CNC(=S)N(Cc1ccccc1)Cc1ccccc1F)NCc1ccc(Cl)cc1	A549 viability inconclusive, Nrf2 block 25.9µM, TGFb SMAD3 inh 12.6µM | TGFb CAGA inh 13µM | HepG2 tox-2 inconclusive | CCL64 TGFb inh inconclusive | COP TGFb inh inactive
Cc1ccc(S(=O)(=O)N2CC=C(c3ccc(F)cc3)CC2)cc1	S2 tox inconclusive, TGFb SMAD3 inh 3.2µM | TGFb CAGA inh inconclusive | HepG2 tox-2 inactive | CCL64 TGFb inh inactive | COP TGFb inh inactive

Compound activity: PubChem BioAssay, National Center for Advancing Translational Sciences (NCATS)
